# Among all 5,500 compounds or so, about 2,000 (36%) were called active. Inconclusive results (about 18%) are left out. This is one part of the list. Unmarked numbers belong to inactive results. No stated cut-off is given here; in the data, active means normalized growth mostly below about 0.91 (no sharp cut-off); inconclusive means no clear call, values can overlap the other calls; inactive means mostly above about 0.92.
# Assay: chemical genetic growth profiling, strain panel (AID 1159580);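 further: tested at 20 µM; growth read once vehicle control cultures reached saturation at 30 °C; 1 = growth at the plate median or of vehicle wells; lower values mean less growth of the strain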
# Conditions: S. cerevisiae deletion strains, growth OD
# [1] = locus YAL021C, strain ccr4, active compounds read low
# [2] = locus YAL026C, strain drs2, active compounds read low
# [3] = locus YAL030W, strain snc1, active compounds read low
# [4] = locus YBL061C, strain skt5, active compounds read low
# [5] = locus YBR009C, strain hhf1, active compounds read low
# [6] = locus YBR023C, strain chs3, active compounds read low
# [7] = locus YBR171W, strain sec66, active compounds read low
# [8] = locus YBR231C, strain swc5, active compounds read low
# [9] = locus YBR279W, strain paf1, active compounds read low
# [10] = locus YCL011C, strain gbp2, active compounds read low
# [11] = locus YCL016C, strain dcc1, active compounds read low
# [12] = locus YCL069W, strain vba3, active compounds read low
# [13] = locus YCR088W, strain abp1, active compounds read low
# [14] = locus YDL005C, strain med2, active compounds read low
# [15] = locus YDL040C, strain nat1, active compounds read low
# [16] = locus YDR001C, strain nth1, active compounds read low
# [17] = locus YDR069C, strain doa4, active compounds read low
# [18] = locus YDR137W, strain rgp1, active compounds read low
# [19] = locus YDR159W, strain sac3, active compounds read low
# [20] = locus YDR297W, strain sur2, active compounds read low
# [21] = locus YDR334W, strain swr1, active compounds read low
# [22] = locus YDR335W, strain msn5, active compounds read low
# [23] = locus YDR392W, strain spt3, active compounds read low
# [24] = locus YEL003W, strain gim4, active compounds read low
# [25] = locus YEL037C, strain rad23, active compounds read low
# [26] = locus YEL061C, strain CIN8 (second series), active compounds read low
# [27] = locus YER015W, strain faa2, active compounds read low
# [28] = locus YER016W, strain bim1, active compounds read low
# [29] = locus YER111C, strain swi4, active compounds read low
# [30] = locus YER155C, strain BEM2 (second series), active compounds read low
# [31] = locus YFR010W, strain ubp6, active compounds read low
# [32] = locus YGL167C, strain pmr1, active compounds read low
# [33] = locus YGL173C, strain kem1, active compounds read low
# [34] = locus YGL227W, strain vid30, active compounds read low
# [35] = locus YGL240W, strain doc1, active compounds read low
# [36] = locus YGL253W, strain hxk2, active compounds read low
# [37] = locus YHR013C, strain ard1, active compounds read low
# [38] = locus YHR027C, strain rpn1, active compounds read low
# [39] = locus YHR142W, strain chs7, active compounds read low
# [40] = locus YJL092W, strain hpr5, active compounds read low
# [41] = locus YJL095W, strain BCK1 (second series), active compounds read low
# [42] = locus YJL115W, strain asf1, active compounds read low
# [43] = locus YJL129C, strain trk1, active compounds read low
# [44] = locus YJL154C, strain vps35, active compounds read low
# [45] = locus YJL164C, strain tpk1, active compounds read low
# [46] = locus YJL166W, strain qcr8, active compounds read low
# [47] = locus YKL160W, strain elf1, active compounds read low
# [48] = locus YKR026C, strain gcn3, active compounds read low
# [49] = locus YKR091W, strain srl3, active compounds read low
# [50] = locus YLL001W, strain dnm1, active compounds read low
# [51] = locus YLL026W, active compounds read low
# [52] = locus YLL041C, strain sdh2, active compounds read low
# [53] = locus YLR027C, strain aat2, active compounds read low
# [54] = locus YLR221C, strain rsa3, active compounds read low
# [55] = locus YLR258W, strain gsy2, active compounds read low
# [56] = locus YLR262C, strain YPT6 (second series), active compounds read low
# [57] = locus YLR320W, strain mms22, active compounds read low
# [58] = locus YLR342W, strain FKS1, active compounds read low
# [59] = locus YLR357W, strain rsc2, active compounds read low
# [60] = locus YLR370C, strain arc18, active compounds read low
# [61] = locus YLR384C, strain iki3, active compounds read low
# [62] = locus YML120C, strain ndi1, active compounds read low
# [63] = locus YMR058W, strain fet3, active compounds read low
# [64] = locus YMR125W, strain sto1, active compounds read low
# [65] = locus YMR129W, active compounds read low
# [66] = locus YMR205C, strain PFK2, active compounds read low
# [67] = locus YMR231W, strain pep5, active compounds read low
# [68] = locus YNL071W, strain lat1, active compounds read low
# [69] = locus YNL209W, strain ssb2, active compounds read low
# [70] = locus YNL248C, strain rpa49, active compounds read low
# [71] = locus YNL322C, strain KRE1 (second series), active compounds read low
# [72] = locus YNR049C, strain mso1, active compounds read low
# [73] = locus YOR001W, strain rrp6, active compounds read low
# [74] = locus YOR070C, strain gyp1, active compounds read low
# [75] = locus YOR080W, strain dia2, active compounds read low
# [76] = locus YOR083W, strain WHI5, active compounds read low
# [77] = locus YOR106W, strain vam3, active compounds read low
# [78] = locus YOR265W, strain rbl2, active compounds read low
# [79] = locus YOR270C, strain vph1, active compounds read low
# [80] = locus YOR290C, strain snf2, active compounds read low
# [81] = locus YPL051W, strain arl3, active compounds read low
# [82] = locus YPL078C, strain atp4, active compounds read low
# [83] = locus YPL106C, strain sse1, active compounds read low
# [84] = locus YPL240C, strain hsp82, active compounds read low
smiles,measurement,setting,value
Cc1nc(N=Nc2ccc(C(=O)O)cc2)c(COP(=O)(O)O)c(C=O)c1O,normalized growth,"locus YAL040C, strain CLN3, active compounds read low",0.978
same,normalized growth,"locus YCL061C, strain MRC1 (second series), active compounds read low",1.01
same,normalized growth,"locus YDR150W, strain NUM1, active compounds read low",1.02
same,normalized growth,"locus YDR363W, strain ESC2, active compounds read low",1
same,normalized growth,"locus YER002W, strain NOP16, active compounds read low",1.02
same,normalized growth,"locus YMR263W, strain SAP30, active compounds read low",1.01
same,normalized growth,"locus YMR307W, strain GAS1, active compounds read low",1.04
same,normalized growth,"locus YNL128W, strain TEP1, active compounds read low",0.99
same,normalized growth,"locus YNL175C, strain NOP13, active compounds read low",1.01
same,normalized growth,"locus YNL197C, strain WHI3, active compounds read low",1.01
same,normalized growth,"locus YNL224C, strain SQS1, active compounds read low",1.01
same,normalized growth,"locus YOR083W, strain WHI5 (second series), active compounds read low",1.03
same,normalized growth,"locus YPL055C, strain LGE1, active compounds read low",1.01
same,normalized growth,"locus YPL241C, strain CIN2, active compounds read low",1.01
COC(=O)C1=COC(OC2OC(CO)C(O)C(O)C2O)C2C(C)CC(=O)C12O (centres undefined),normalized growth,[1],0.942
same,normalized growth,[2],0.994
same,normalized growth,[3],0.975
same,normalized growth,[4],0.991
same,normalized growth,[5],0.944
same,normalized growth,[6],0.986
same,normalized growth,[7],0.983
same,normalized growth,[8],1.02
same,normalized growth,[9],0.995
same,normalized growth,[10],0.982
same,normalized growth,[11],0.978
same,normalized growth,[12],0.987
same,normalized growth,[13],1
same,normalized growth,[14],0.986
same,normalized growth,[15],0.994
same,normalized growth,[16],0.965
same,normalized growth,[17],0.985
same,normalized growth,[18],0.982
same,normalized growth,[19],1.03
same,normalized growth,"locus YDR195W, strain ref2",0.989
same,normalized growth,[20],0.993
same,normalized growth,[21],0.959
same,normalized growth,[22],0.994
same,normalized growth,[23],0.898
same,normalized growth,[24],0.989
same,normalized growth,[25],0.984
same,normalized growth,[26],0.984
same,normalized growth,[27],0.977
same,normalized growth,[28],0.985
same,normalized growth,[29],0.987
same,normalized growth,[30],1.01
same,normalized growth,[31],0.989
same,normalized growth,[32],0.966
same,normalized growth,[33],0.997
same,normalized growth,[34],0.991
same,normalized growth,[35],1.01
same,normalized growth,[36],1.01
same,normalized growth,[37],0.953
same,normalized growth,[38],0.967
same,normalized growth,[39],0.993
same,normalized growth,[40],0.983
same,normalized growth,[41],0.982
same,normalized growth,[42],0.972
same,normalized growth,[43],1
same,normalized growth,[44],0.978
same,normalized growth,[45],0.946
same,normalized growth,[46],0.975
same,normalized growth,[47],0.979
same,normalized growth,[48],0.986
same,normalized growth,[49],0.978
same,normalized growth,[50],1.01
same,normalized growth,[51],0.987
same,normalized growth,[52],0.98
same,normalized growth,[53],1.01
same,normalized growth,[54],1.03
same,normalized growth,[55],0.993
same,normalized growth,[56],0.984
same,normalized growth,[57],1.03
same,normalized growth,[58],0.999
same,normalized growth,[59],0.975
same,normalized growth,[60],1.01
same,normalized growth,[61],0.998
same,normalized growth,[62],0.955
same,normalized growth,[63],0.987
same,normalized growth,[64],0.937
same,normalized growth,[65],0.975
same,normalized growth,[66],0.945
same,normalized growth,[67],0.99
same,normalized growth,[68],0.974
same,normalized growth,[69],1
same,normalized growth,[70],1.03
same,normalized growth,[71],0.978
same,normalized growth,[72],0.971
same,normalized growth,[73],1.02
same,normalized growth,[74],0.996
same,normalized growth,[75],0.992
same,normalized growth,[76],0.98
same,normalized growth,[77],0.94
same,normalized growth,[78],0.999
same,normalized growth,[79],1.02
same,normalized growth,[80],0.927
same,normalized growth,[81],0.999
same,normalized growth,[82],0.954
same,normalized growth,[83],0.959
same,normalized growth,[84],0.986
COc1ccc(-c2cc(=O)c3c(O)cc(OC)c(OC)c3o2)c(OC)c1,normalized growth,[1],0.977
same,normalized growth,[2],1.02
same,normalized growth,[3],1.02
same,normalized growth,[4],0.997
same,normalized growth,[5],0.964
same,normalized growth,[6],0.989
same,normalized growth,[7],1.04
same,normalized growth,[8],0.966
same,normalized growth,[9],1.01
same,normalized growth,[10],1.01
same,normalized growth,[11],1
same,normalized growth,"locus YCL061C, strain MRC1, active compounds read low",1.03
same,normalized growth,[12],1.04
same,normalized growth,[13],1.03
same,normalized growth,[14],1.02
same,normalized growth,[15],1.02
same,normalized growth,[16],1.04
same,normalized growth,[17],0.97
same,normalized growth,[18],0.943
same,normalized growth,[19],1.02
same,normalized growth,"locus YDR195W, strain ref2",1.07
same,normalized growth,[20],1.02
same,normalized growth,[21],1.05
same,normalized growth,[22],1.03
same,normalized growth,[23],0.846
same,normalized growth,[24],1.01
same,normalized growth,[25],1.1 [resistant] (active)
same,normalized growth,[26],1.04
same,normalized growth,[27],0.971
same,normalized growth,[28],1.02
same,normalized growth,[29],1.05
same,normalized growth,[30],0.956
same,normalized growth,[31],1
same,normalized growth,[32],0.998
same,normalized growth,[33],1.02
same,normalized growth,[34],1.04
same,normalized growth,[35],1.04
same,normalized growth,[36],1.01
same,normalized growth,[37],0.975
same,normalized growth,[38],0.985
same,normalized growth,"locus YHR030C, strain SLT2, active compounds read low",1.04
same,normalized growth,"locus YHR079C, strain IRE1, active compounds read low",1.03
same,normalized growth,[39],1
same,normalized growth,[40],1.04
same,normalized growth,[41],1.01
same,normalized growth,"locus YJL095W, strain BCK1, active compounds read low",0.967
same,normalized growth,[42],1.05
same,normalized growth,[43],1.02
same,normalized growth,[44],1.04
same,normalized growth,[45],0.95
same,normalized growth,[46],1
same,normalized growth,"locus YJL187C, strain SWE1, active compounds read low",1.02
same,normalized growth,"locus YJR066W, strain TOR1, active compounds read low",0.973
same,normalized growth,[47],0.993
same,normalized growth,[48],1.05
same,normalized growth,[49],1.03
same,normalized growth,[50],1.01
same,normalized growth,[51],1.02
same,normalized growth,[52],1.02
same,normalized growth,[53],0.996
same,normalized growth,"locus YLR113W, strain HOG1, active compounds read low",0.932
same,normalized growth,[54],0.966
same,normalized growth,[55],1.01
same,normalized growth,[56],0.907
same,normalized growth,[57],0.966
same,normalized growth,[58],0.997
same,normalized growth,[59],0.994
same,normalized growth,[60],1.03
same,normalized growth,[61],1.02
same,normalized growth,[62],1.02
same,normalized growth,[63],0.917
same,normalized growth,[64],1.05
same,normalized growth,[65],1.03
same,normalized growth,[66],1.01
same,normalized growth,[67],1.03
same,normalized growth,[68],1.02
same,normalized growth,"locus YNL183C, strain NPR1, active compounds read low",0.893
same,normalized growth,[69],0.937
same,normalized growth,[70],1.05
same,normalized growth,[71],1.04
same,normalized growth,[72],1.03
same,normalized growth,[73],1.01
same,normalized growth,[74],0.997
same,normalized growth,[75],1.04
same,normalized growth,[76],0.962
same,normalized growth,[77],0.944
same,normalized growth,"locus YOR231W, strain MKK1, active compounds read low",1.03
same,normalized growth,[78],1.01
same,normalized growth,[79],1.03
same,normalized growth,[80],0.961
same,normalized growth,[81],0.916
same,normalized growth,[82],1.03
same,normalized growth,[83],0.983
same,normalized growth,[84],1.02
same,normalized growth,"locus YPL256C, strain CLN2, active compounds read low",1.01

# Reference: PubChem BioAssay AID1159580 (chemical genetic matrix, 2015)
